Measurements taken from publication PMC4336329 (PLoS ONE, 2015).
Among all 310,000 compounds or so, about 14,000 (4.5%) showed an effect of 50% or more. The effect is printed as a negative number. What follows is part of a selection rich in strong results, with near analogues and random picks from the rest.

Target: human ether-à-go-go-related gene (hERG) potassium channel (human, UniProt Q12809)
Test: primary screen, population patch clamp on CHO cells stably expressing hERG; higher = less effect of the substance
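Further: peak tail current of the secondary pulse compared with the same well before compound.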

Chain of human ether-à-go-go-related gene (hERG) potassium channel (Q12809 whole entry, looked up): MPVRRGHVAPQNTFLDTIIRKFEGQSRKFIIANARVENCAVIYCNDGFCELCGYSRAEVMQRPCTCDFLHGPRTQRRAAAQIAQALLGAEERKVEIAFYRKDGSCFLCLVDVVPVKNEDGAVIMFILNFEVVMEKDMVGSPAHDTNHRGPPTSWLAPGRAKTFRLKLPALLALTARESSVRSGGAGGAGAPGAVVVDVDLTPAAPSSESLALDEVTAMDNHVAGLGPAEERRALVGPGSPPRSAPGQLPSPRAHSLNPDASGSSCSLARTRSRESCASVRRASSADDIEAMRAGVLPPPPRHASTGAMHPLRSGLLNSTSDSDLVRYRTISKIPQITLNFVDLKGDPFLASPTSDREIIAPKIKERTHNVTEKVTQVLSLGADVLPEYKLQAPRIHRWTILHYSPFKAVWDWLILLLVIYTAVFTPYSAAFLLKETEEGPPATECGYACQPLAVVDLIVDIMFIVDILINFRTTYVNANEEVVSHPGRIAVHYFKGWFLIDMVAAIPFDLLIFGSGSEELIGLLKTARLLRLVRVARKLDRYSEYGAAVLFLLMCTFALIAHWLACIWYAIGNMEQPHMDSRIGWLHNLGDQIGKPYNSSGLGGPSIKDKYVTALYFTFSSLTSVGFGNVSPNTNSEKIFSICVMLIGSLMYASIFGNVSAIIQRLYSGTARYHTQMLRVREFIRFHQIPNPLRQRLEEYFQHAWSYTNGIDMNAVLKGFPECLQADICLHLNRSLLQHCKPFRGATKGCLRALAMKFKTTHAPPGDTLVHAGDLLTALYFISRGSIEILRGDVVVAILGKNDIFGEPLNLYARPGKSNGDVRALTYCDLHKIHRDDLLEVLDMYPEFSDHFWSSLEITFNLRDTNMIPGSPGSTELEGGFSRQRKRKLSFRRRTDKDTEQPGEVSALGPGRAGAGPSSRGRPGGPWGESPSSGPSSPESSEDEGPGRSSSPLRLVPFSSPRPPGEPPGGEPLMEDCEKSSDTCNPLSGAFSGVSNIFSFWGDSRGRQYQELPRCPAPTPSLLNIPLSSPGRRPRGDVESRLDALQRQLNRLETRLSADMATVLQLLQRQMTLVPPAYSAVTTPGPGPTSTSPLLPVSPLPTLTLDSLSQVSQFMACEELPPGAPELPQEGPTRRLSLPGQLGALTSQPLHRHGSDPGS

Row | Structure (SMILES) | hERG current change (%, negative = inhibition) at 10uM
1 | OC1(c2ccc(F)cc2)CCN(Cc2cccnc2)CC1 | 4.22%
2 | O=C(CSc1nc2ccccc2c(=O)n1-c1ccccc1F)NC1CCS(=O)(=O)C1 (stereo not shown) | -57%
3 | COc1ccc(CNC(=S)Nc2ccc(OC)cc2)cc1 | 3.09%
4 | O=C(CCc1nc2ccccc2s1)N1CCN(S(=O)(=O)c2cccs2)CC1 | -66.7%
5 | CC(C)(C)n1cnc2cc(NC(=O)c3ccccc3)ccc21 | -9.28%
6 | Cn1nc(-c2ccc(C(=O)NC3CCCCC3)cc2)c2ccccc2c1=O | -52.4%
7 | COC(=O)c1cc(C#N)c(=O)[nH]c1C | 20.3%
8 | CCc1nn(CC(=O)NCCCN(CC)CC)c(=O)c2cc3sc(C)cc3n12 | 7.73%
9 | CCCCOc1ccc(C(=O)N2CCC(C)CC2)cc1 | -9.48%
10 | CCOC(=O)N1CCC(NC(=O)c2cc(-c3ccc(F)cc3)[nH]c2C)CC1 | -0.721%
11 | CCCCOc1ccc(CN(CCO)CCO)cc1[N+](=O)[O-].Cl | -22%
12 | COc1ccc(-n2cc(CNC(C)c3ccncn3)c(-c3cccc(F)c3)n2)cc1 (stereo not shown) | -59.4%
13 | Cc1ccc(-c2nc(CN3CCCCC3)cc(CN3CCCCC3)c2O)cc1.Cl | -62.5%
14 | CCC(C)(C)NCC(=O)Nc1ccc(OC(F)(F)F)cc1 | -32.7%
15 | O=C(O)CSc1nnc(-c2cccs2)n1-c1ccc(Cl)cc1 | -6.94%
16 | Cc1ncc(CN2CCC(N3CCC(C(=O)N4CCCC4)CC3)CC2)s1 | -18.1%
17 | O=C(CNC(=O)N1CC(=O)Nc2ccccc21)NCc1cccc(Cl)c1 | 12.8%
18 | N/C(=N\OC(=O)c1ccc2ccccc2c1)c1ccncc1 | -38.4%
19 | O=C(CCSc1ccc(Cl)cc1)N1CCCCCC1 | -4.88%
20 | O=c1cc(N2CCOCC2)c2ccccc2o1 | -13.9%
21 | CC(=O)N1N=C(c2ccc(C)cc2)CC1c1ccc2c(c1)OCO2 (stereo not shown) | -30.1%
22 | O=C(NN1C(=O)c2cc(Br)ccc2NC1c1ccccc1Cl)c1ccncc1 (stereo not shown) | 8.83%

Row | Structure (SMILES) | hERG current change (%, negative = inhibition) at 10uM
23 | CCOC(=O)N1CCC(N2CC34C=CC(O3)C(C(=O)Nc3ccc(OCC)cc3)C4C2=O)CC1 (stereo not shown) | -18.7%
24 | CCN1C(=O)c2ccc(C(=O)O)cc2C1=O | 9.2%
25 | COc1ccc(CC(=O)N2CCN(c3ccc(F)cc3)CC2)cc1 | 1.52%
26 | O=C(CNC(=O)c1cccs1)OCC(=O)c1ccccc1 | 8.55%
27 | Cc1ccc2nc(NC(=O)c3ccc(-c4nc5ccccc5s4)s3)sc2c1 | 0.614%
28 | COc1ccc(S(=O)(=O)N(C)CC(=O)N2CCN(c3ccc(F)cc3)CC2)cc1OC | -44%
29 | c1cncc(C2CCCCN2)c1 (stereo not shown) | -6.38%
30 | COCCN(C(=O)Cc1cccs1)C(C(=O)NC1CCCC1)c1cc(OC)c(OC)c(OC)c1 (stereo not shown) | 8.79%
31 | CN(CC(=O)Nc1cccc(F)c1)C(=O)/C=C/c1cc(Br)ccc1OC(F)F | -54.8%
32 | O=C1OC(c2ccc(Br)cc2)=N/C1=C\c1ccco1 | 26.3%
33 | CCCCN1C(=O)C(C)=C(C)C1OCCc1ccc(OC)c(OC)c1 (stereo not shown) | 18.2%
34 | COC(=O)c1[nH]c2ccccc2c1NC(=O)CN1CCN(Cc2ccc3c(c2)OCO3)CC1 | -73.7%
35 | O=C(CN(Cc1ccc(F)cc1)C(=O)c1csnn1)NCc1ccc2c(c1)OCO2 | -64.5%
36 | CCOC(=O)c1sc(NC(=O)c2cc(S(=O)(=O)N3CCOCC3)ccc2C)nc1C | -60.9%
37 | O=C(C1CC(=O)N(c2ccc(Cl)cc2)C1)N1CCCCCC1 (stereo not shown) | -8.92%
38 | CCCC1=NN2C(=N)/C(=C\c3cc(C)n(-c4cc(C)cc(C)c4)c3C)C(=O)N=C2S1 | -10.4%
39 | O=C(CCC(=O)c1ccc(F)cc1)Nc1ccccc1Cl | 1.71%
40 | Cc1ccc(OCCSc2nnc(-c3ccncc3)n2C)cc1 | -28.9%
41 | O=[N+]([O-])c1ccc(CN2CCN(c3ccc(Cl)cc3)CC2)o1 | -2.29%
42 | CC(C)CN(C(=O)CCC(=O)OCC(=O)N(C)c1ccccc1)c1c(N)n(CC(C)C)c(=O)[nH]c1=O | 10.7%
43 | O=C(Nc1ccc(N2CCN(C(=O)c3cccs3)CC2)cc1)c1ccc([N+](=O)[O-])o1 | -25.5%
44 | CCOC(=O)/C(C#N)=C/c1cccc(C)c1 | 12.6%

Row | Structure (SMILES) | hERG current change (%, negative = inhibition) at 10uM
45 | Cc1ccc(NC2=C(Cl)C(=O)OC2OC(=O)c2ccc(C)cc2)cc1 (stereo not shown) | -51.7%
46 | CCN(CC(=O)Nc1ccc(OC(F)F)cc1)C1CCCCC1 | -73.5%
47 | COc1ccc(-c2nn3c(-c4ccccn4)nnc3s2)cc1OC | 10.6%
48 | CN1CCCN(C(=O)COc2ccc(Br)cc2)CC1 | -17.3%
49 | CC(=O)Nc1ccc(-c2sc(Nc3ccccc3)n[n+]2C)cc1.[Cl-] | 27.5%
50 | O=C(O)c1cc(=O)c2cc(Cl)ccc2o1 | 17.3%
51 | OCCC1CN(C/C(Cl)=C/c2ccccc2)CCN1C1CCCC1 (stereo not shown) | -77.4%
52 | O=[N+]([O-])c1ccc(Sc2ccc(F)cc2)nc1 | 11.2%
53 | COc1cccc(Nc2nc(-c3cccs3)nc3ccccc23)c1 | 9.19%
54 | CCN(CC(=O)Nc1ccc(NC(C)=O)cc1)C(=O)C1CCCN(C(=O)c2ccc(Cl)cc2)C1 (stereo not shown) | -3.75%
55 | CS(=O)(=O)N1CCN(Cc2ccc(C(F)(F)F)cc2)CC1.O=C(O)C(=O)O | 0.441%
56 | COc1ccc(CNC(=O)COC(=O)c2ccc(C)c(S(=O)(=O)N3CCOCC3)c2)cc1OC | 6.13%
57 | COc1ccc(N2CCN(c3ncnc4scc(-c5ccc(F)cc5)c34)CC2)cc1 | -0.492%
58 | CCOC(=O)c1ccc(N=C(C)c2c(O)[nH]c(=O)[nH]c2=O)cc1 | 10.8%
59 | Cc1ccc(OP(=O)(O)Oc2ccc(C)cc2)cc1 | 2.09%
60 | Cc1cc(=O)[nH]c2c1c(C)nn2C1CCCCC1 | -3.84%
61 | CS(=O)(=O)Nc1cccc(C(=O)CC2(O)C(=O)Nc3ccccc32)c1 (stereo not shown) | 8.15%
62 | COc1ccc(C2=NN(c3ccccc3)C(c3cn(CCC(=O)O)nc3-c3ccccc3)C2)cc1 (stereo not shown) | 1.09%
63 | CN(C)CCCNc1oc(-c2ccccc2Cl)nc1S(=O)(=O)c1ccc(F)cc1 | -59.9%
64 | Cc1cccc(NC(=O)c2ccc(S(=O)(=O)N3CCOCC3)cc2)n1 | 19.5%
